Experimental data from PubChem BioAssay (NCI).
The panel holds about 83,000 compounds, 20% with a hit somewhere; the sample as a whole holds those more often.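 Growth was measured after 48 h exposure to one concentration of compound in 96-well plates. Values under 10 count as active.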 A number with no mark means an inactive call. Calls of active or inactive are those of the source.

How the values were obtained:
Test in all cases: NCI-60 one-dose screen, 48 h (100 = growth as untreated, 0 = no growth, -100 = all killed)
Details in all cases: 10 µM unless noted
SR leukemia = test system: SR leukemia
RPMI-8226 leukemia = test system: RPMI-8226 leukemia
OVCAR-8 ovarian = test system: OVCAR-8 ovarian
OVCAR-5 ovarian = test system: OVCAR-5 ovarian
OVCAR-4 ovarian = test system: OVCAR-4 ovarian
SK-OV-3 ovarian = test system: SK-OV-3 ovarian
IGROV1 ovarian = test system: IGROV1 ovarian
OVCAR-3 ovarian = test system: OVCAR-3 ovarian
HS 578T breast = test system: HS 578T breast
NCI/ADR-RES ovarian = test system: NCI/ADR-RES ovarian

Row | SMILES | growth (SR leukemia) | growth (RPMI-8226 leukemia) | growth (OVCAR-8 ovarian) | growth (OVCAR-5 ovarian) | growth (OVCAR-4 ovarian) | growth (SK-OV-3 ovarian) | growth (IGROV1 ovarian) | growth (OVCAR-3 ovarian) | growth (HS 578T breast) | growth (NCI/ADR-RES ovarian)
1 | COC1=CC(c2ccc[nH]2)=N/C1=C\c1[nH]c(C)c(CC(=O)OCc2ccccc2)c1CCC(=O)OCc1ccccc1 | -36.2% (active) | -50.8% (active) | -18.9% (active) | -17.1% (active) | 13.6% | -13.6% (active) | 12.6% | -86.8% (active) | -18.9% (active) | -26.4% (active)
2 | O=S(=O)(NCCNc1nccc(-c2c(-c3ccc(F)c(O)c3)nc3sccn23)n1)c1ccc(O)cc1 | 38.4% | 17.9% | 32.8% | 104% | 34.1% | – | 36.1% | 57.4% | 64.1% | 39.6%
3 | OCCn1cc(-c2nc(-c3c[nH]c4ncccc34)cs2)c2cc(F)ccc21 | 22% | 53.6% | 80.2% | 84.3% | 52.4% | 70.1% | 44.7% | 81% | 70.9% | 82.6%
4 | CCOC(=O)C1=C(C)NC(=O)NC1c1c(Cl)n(CCCl)c2ccccc12 (stereo not given) | 102% | 77.3% | 96.7% | 101% | 112% | – | 103% | 98.5% | 93.1% | 97.1%
5 | CC1OC(n2c3ccccc3c3c4c(c5c6ccccc6[nH]c5c32)C(=O)N(CCN2CCCC2)C4=O)CC(O)C1O (stereo not given) | -2.62% (active) | 5.56% (active) | 53.1% | 78.1% | 22.9% | – | 48.9% | 60.2% | 58.2% | 54.1%
6 | N#Cc1c(-c2ccccc2)cc(-c2ccc(Nc3nc(Nc4ccc(Cl)cc4)nc(Nc4ccc(Cl)cc4)n3)cc2)nc1N | -30.8% (active) | -45.4% (active) | 32.6% | 63.2% | -15.2% (active) | – | -8.08% (active) | -54% (active) | 14.4% | 53.2%
7 | C=CC[Se]C(=O)Cc1c(C)n(C(=O)c2ccc(Cl)cc2)c2ccc(OC)cc12 | 2.02% (active) | -25.8% (active) | -38.1% (active) | -44.7% (active) | -50.7% (active) | – | 2.4% (active) | -40.6% (active) | -12.7% (active) | -7.75% (active)
8 | CCCCNC(=O)CC1=C(C)/C(=C/c2[nH]c(-c3ccc[nH]3)cc2OC)N=C1C | -16.8% (active) | 39.2% | 20.5% | 50.2% | 39.7% | – | 49.2% | 24.4% | 43.1% | 30.1%
9 | COc1ccc(Nc2nnc(-c3ccc(OC)c(OC)c3)o2)cc1 | 86.6% | 92.1% | 90.9% | 100% | 89.2% | – | 78.7% | 91.4% | 94.2% | 89.2%
10 | O=C1C(=O)N(Cc2ccc(-c3ccccc3)cc2)c2ccc(OC(F)(F)F)cc21 | 2.04% (active) | -5.6% (active) | 23.6% | 37.3% | 36.3% | – | 36% | 24.7% | 11.2% | 32.6%
11 | CCCCCCCCCCC(CN(CC)CC)C(O)c1ccccc1 (stereo not given) | -17.6% (active) | 9.59% (active) | 53.6% | 49.7% | 47.5% | 54.9% | 40.7% | 37.7% | 45% | 33.6%
12 | COc1ccc(Cc2cnc(NC(=O)c3cc(C)oc3C)s2)cc1 | 14.1% | 51.9% | 45.3% | 53.6% | 58.5% | – | 44.6% | 15% | 24.5% | 20.6%
13 | CC(=O)O[C@@H]1C[C@]2(C(C)C)O[C@@]1(C)[C@@H]1CCC(C)=C1[C@@H]2OC(=O)/C=C/c1ccccc1 | 73.6% | 76.6% | 67.5% | 98.1% | 79.1% | – | 94.9% | 89.7% | 20% | 71.9%
14 | O=C(COc1ccc(-c2nc3cc(Cl)c(Cl)cc3[nH]2)cc1)N=Nc1c(O)[nH]c2ccc(Cl)cc12 | 31.1% | 56% | 37% | 95.6% | 64.2% | – | 79.9% | 75.1% | 67.5% | 95.8%
15 | C#CCOc1ccc2ncnc(Nc3ccc(NC(=O)C=C)cc3)c2c1 | -23% (active) | -29.4% (active) | 0.598% (active) | 12.2% | 35% | – | -59% (active) | -22.3% (active) | 14.9% | 67%
16 | C=C(C)[C@@H]1CCC[C@]2(COS(=O)(=O)c3ccc(C)cc3)CC[C@]3(C)[C@@H](CC[C@@H]4[C@@]5(C)CCCNC(C)(C)[C@@H]5CC[C@]43C)[C@@H]12 | -46.1% (active) | -14.8% (active) | -77.6% (active) | 63.3% | -64.4% (active) | – | -87.1% (active) | -87.7% (active) | 61.4% | -3.42% (active)
17 | COc1ccc(-c2noc(C(=O)O)c2-c2cc(OC)c(OC)c(OC)c2)cc1 | 10.4% | 0.35% (active) | 30.4% | 87% | 76.7% | – | 47% | 9.65% (active) | 13.3% | 27.7%
18 | Cc1ccc2c(c1)=C/C(=C\c1cc(-c3ccccc3)oc1O)C(=O)N=2 | 101% | 94.2% | 104% | 97.9% | 105% | – | 111% | 96.5% | 106% | 98.4%
19 | Oc1c(Br)cc(Br)c2ccc(Cn3cc(-c4ccccc4C(F)(F)F)nn3)nc12 | 2.33% (active) | 45.4% | 92.9% | 100% | 79.4% | 116% | 107% | 51.5% | 105% | 105%
20 | CCN(CC)S(=O)(=O)c1ccc(S(=O)(=O)N2CCC[C@@H](C(=O)N3CCN(c4nc(C(C)C)no4)CC3)C2)cc1 | 31.6% | 54.8% | 61.3% | 102% | 30.8% | – | 86.2% | 75.6% | 82.8% | 58.9%
21 | Fc1ccc(CNc2c3ccccc3nc3ccccc23)c(F)c1 | 25.2% | 28.3% | 40.2% | 51.7% | -8.19% (active) | – | 35.7% | 70.2% | 75.4% | 36.2%
22 | CCC1=C[C@@H]2C[C@]3(C(=O)OC)c4[nH]c5ccccc5c4CC[N@+](CC(=O)Nc4cc5c(cc4OC)N(C)[C@H]4[C@@](O)(C(=O)OC)[C@H](OC(C)=O)[C@]6(CC)C=CCN7CC[C@]54[C@@H]76)(C2)[C@H]13 | 99.4% | 105% | 102% | 109% | 104% | – | 104% | 109% | 99.4% | 106%
23 | CCC(C)N(CCNc1cc(OC)cc2cccnc12)CC(C)C (stereo not given) | 85.4% | 70.3% | 90.9% | 99.6% | 16.4% | 95.1% | 53.6% | 65.2% | 110% | 83.5%
24 | CCOCCNC1=C(Cl)C(=O)c2ccccc2C1=O | 89.3% | 90.4% | 106% | – | 107% | 108% | 112% | 101% | 91.9% | 103%
25 | COc1cc(-c2csc(NC(=O)c3ccc(N4CCOCC4)c(C(F)(F)F)c3)n2)cc(OC)c1OC | 23.3% | 6.74% (active) | 2.22% (active) | – | 23.1% | 74.5% | 29.5% | 38.3% | 60% | 3.62% (active)
